Measured values published in PubChem BioAssay AID588814 (The Scripps Research Institute Molecular Screening Center, 2011).
Several values for one entry are separate records, joined by “and”; a condition that tells them apart may be missing. Equal entries are not always repeated. The whole screen tested about 360,000 compounds, of which about 1,200 (0.33%) were called active. This is one part of a sample in which actives are shown more often than they occur.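 Rule for the calls: active = activation above the run's mean compound activation plus 3 SD (cut at about 16% in these data); inactive = the rest.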

Biological target: Muscarinic acetylcholine receptor M1 (Homo sapiens) (UniProt P11229)
Sequence (P11229 whole entry, looked up): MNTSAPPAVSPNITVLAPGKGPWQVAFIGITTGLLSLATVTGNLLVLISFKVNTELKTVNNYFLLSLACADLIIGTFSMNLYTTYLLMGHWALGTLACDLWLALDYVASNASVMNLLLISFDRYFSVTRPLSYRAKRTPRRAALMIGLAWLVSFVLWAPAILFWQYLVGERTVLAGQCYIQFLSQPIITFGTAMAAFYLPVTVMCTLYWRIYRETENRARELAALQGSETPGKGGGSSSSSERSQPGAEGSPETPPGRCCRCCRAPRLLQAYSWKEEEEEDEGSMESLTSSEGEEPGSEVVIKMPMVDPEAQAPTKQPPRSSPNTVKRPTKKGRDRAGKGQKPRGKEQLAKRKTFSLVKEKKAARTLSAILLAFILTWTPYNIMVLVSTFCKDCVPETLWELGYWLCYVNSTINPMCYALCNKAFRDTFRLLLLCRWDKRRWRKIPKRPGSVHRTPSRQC
Experiment: CHRM1 activation via calcium signal – Fluo-8 calcium fluorescence, CHO-K1 cells, HTS, primary screen (AID 588814);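 note: peak over basal fluorescence ratio within a 140 s kinetic read after compound addition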
Conditions: CHO-K1 hM1, Fluo-8 calcium fluorescence, agonist mode; at 3 µM; hits give high values; 0% DMSO, 100% acetylcholine EC100

SMILES | activation
COc1ccc(N/N=C2/CCCCC2=O)cc1 | -3.78% (inactive)
Cc1cc(SCC(=O)NCCN2C(=O)CSC2=O)nc2ccccc12 | -9.92% (inactive)
Cc1ccc(/C=N/NC(=O)C(NC(=O)c2ccccc2)c2n[nH]c(=O)c3ccccc23)cc1 (configuration not stated) | -2.92% (inactive)
CCOc1ccc(CCNC(=O)COC(=O)c2c(OC)cccc2OC)cc1OCC | 0.68% (inactive)
O=c1c2ccccc2c(-c2ccccc2)nn1-c1ccccn1 | -1.79% (inactive)
CN(C(=O)COC(=O)c1ccc(Br)o1)c1c(N)n(Cc2ccccc2)c(=O)[nH]c1=O | -3.72% (inactive)
CCOCCCN1C(=O)C2C(C(=O)Nc3ccc(OCC)cc3)C3C=CC2(O3)C1C(=O)NC1CCCCC1 (configuration not stated) | -6.34% (inactive)
CCCc1nc2c(c(=O)c3ccccc3n2C)c(=O)n1C1CCCCCC1 | 55.4% (active)
NS(=O)(=O)c1ccc(NC(=O)COC(=O)CCc2c[nH]c3ccccc23)cc1 | -0.53% (inactive)
CCOC(=O)C(CC)/C(C)=N\NC(=O)c1cccc(C)c1 (configuration not stated) | -0.97% (inactive)
COc1cc(/C=C2/SC(=S)N(Cc3ccccc3)C2=O)cc(OC)c1O | 24.3% (active)
Cc1nc2ccccc2n1C(=O)N1CCOCC1 | -1.92% (inactive)
CC1(c2ccc(Cl)cc2)NC(=O)N(CC(=O)c2ccc3c(c2)OCO3)C1=O (configuration not stated) | 20.6% (active)
N#CC1(NC(=O)COC(=O)CCN=C2NS(=O)(=O)c3ccccc32)CCCCC1 | -0.14% (inactive)
CC(=O)Nc1ccc(OC(=O)COc2ccc(Br)cc2)cc1 | -5.95% (inactive)
CCCc1cc(=O)[nH]c(SCC(=O)Nc2ccc(S(=O)(=O)N3CCCC3)cc2)n1 | -4.58% (inactive)
Cc1ccc(NS(=O)(=O)c2ccc3c(c2)NC(=O)CO3)cc1 | 2.14% (inactive)
O=C(Nc1ccc(F)cc1)C1CCCN(S(=O)(=O)c2ccc(-n3cnnn3)cc2)C1 (configuration not stated) | -3.35% (inactive)
O=C1NCCn2nc3ccccc3c21 | -2.22% (inactive)
COc1ccccc1N1CCN(C(=O)c2cn(-c3ccccc3)nc2-c2cccnc2)CC1 | 0.62% (inactive)
O=S1(=O)C[C@@H](N2CCN(CCO)CC2)[C@H](COCc2ccccc2)N1 | 17.3% (active)
O=C(CCCN=C1NS(=O)(=O)c2ccccc21)OCC(=O)c1ccc(F)c(F)c1 | 27% (active)
COc1ccc(C)cc1-n1nnnc1SCc1nc2ccccc2c(=O)[nH]1 | 16.2% (active)

SMILES | activation
O=S(=O)(Nc1ccc(Cl)cn1)c1cnc(Cl)c(Br)c1 | -0.28% (inactive)
c1ccc(CCC2=NCCn3cccc32)cc1 | -1.99% (inactive) and -6.48% (inactive)
OC(c1ccc(F)cc1)c1ncc(-c2cccc(C(F)(F)F)c2)[nH]1 (configuration not stated) | 6.15% (inactive)
COc1ccc(C2/C(=C(/O)c3ccc4c(c3)CC(C)O4)C(=O)C(=O)N2Cc2ccncc2)cc1 (configuration not stated) | -3.47% (inactive)
O=C(N/N=C1\CCSC1)c1cc(Cl)ccc1O | -0.13% (inactive)
CC(=O)NC(=S)NNC(=O)c1ccc(Br)cc1 | -8.87% (inactive)
NS(=O)(=O)c1ccc(NC(=O)COC(=O)c2c3c(nc4ccccc24)/C(=C\c2ccc4c(c2)OCO4)CCC3)cc1 | 62.8% (active)
O=C(CCc1ccccc1)NNC(=O)COc1ccc(Cl)cc1 | 1.21% (inactive)
O=C(NCCCN1CCCC1=O)C(=O)NCC1OCCN1S(=O)(=O)c1ccc(Br)cc1 (configuration not stated) | -4.08% (inactive)
CC1Cc2ccccc2N1CC(=O)Nc1ccc2c(c1)OC(F)(F)O2 (configuration not stated) | -7.22% (inactive)
CN(C(=O)CN(CCO)CC(=O)N(C)C(C)(C)Cc1ccccc1)C(C)(C)Cc1ccccc1 | 27.2% (active)
CSc1nc2nc(-c3cccc(C(F)(F)F)c3)ccn2n1 | -3% (inactive)
O=C(CN1C(=O)CC(c2ccccc2)S(=O)(=O)c2ccccc21)NC1CCCC1 (configuration not stated) | -3.97% (inactive)
CCc1nc2ccc(C(=O)Nc3cccc(OC)c3)cn2c1N(CCC(C)C)CCN(C)C | 29.4% (active)
Cc1ccccc1NC(=O)c1cc(S(=O)(=O)N2CCOCC2)cs1 | -2.94% (inactive)
Cc1ccc(NS(=O)(=O)c2cc3c(cc2C)NC(=O)CO3)cc1 | 1.51% (inactive)
CCN1CCN(c2cc3nc(C)n(Cc4ccccc4)c(=O)c3cc2NC(=O)c2ccccc2F)CC1 | -9.45% (inactive)
Cc1ccc(-n2nc3c(c2NC(=O)CCC2CCCCC2)CS(=O)C3)cc1 (configuration not stated) | -1.89% (inactive)
CCN(CC)c1ccc(/C=N/NC(=O)CNC(=O)c2cccs2)cc1 | -4.5% (inactive)
CC(C)CNC(=O)C1CCCN(S(=O)(=O)c2ccc(-n3cnnn3)cc2)C1 (configuration not stated) | -2.97% (inactive)
Cc1nc(C(F)(F)F)ccc1C(=O)N1CCC1(C)C(=O)NS(=O)(=O)c1ccccc1Cl (configuration not stated) | -0.92% (inactive)
CC(C)(CNC(=O)Cc1ccc(Cl)cc1Cl)N1CCOCC1 | -10.7% (inactive)
COc1ccc(-n2c(-c3ccc(Cl)cc3)n[nH]c2=S)c(OC)c1 | -4.14% (inactive)

SMILES | activation
Cc1cc(C)c(S(=O)(=O)N2CCC(C(=O)OCc3c(C)noc3C)CC2)c(C)c1 | -3.3% (inactive)
CC1(C(=O)NS(=O)(=O)c2cccc(F)c2)CCN1C(=O)Cc1ccc(Cl)cc1Cl (configuration not stated) | -1.39% (inactive)
CN1C(=O)c2cccc3c(N)ccc(c23)C1=O | 118% (active)
COc1ccc(C(C#N)=C2C=CC(=NO)c3ccccc32)cc1 | -8% (inactive)
C[C@]12CCC(=O)C=C1C=CC1C2CC[C@@]2(C)C1CC[C@@]21CCC(=O)O1 (some centres not stated) | -6.36% (inactive)
O=C(Nc1ccc(Cl)cc1)N1CCc2[nH]c3ccccc3c2C1 | 21.6% (active)
COc1cc(OC)cc(C(=O)N[C@H](C(=O)OCC(=O)NC(C)c2ccccc2)C(C)C)c1 (some centres not stated) | 18.7% (active)
O=C(CCNS(=O)(=O)c1ccc(Br)s1)NCc1ccccc1Cl | -1.35% (inactive)
CC(C[N+](C)(C)C)OC(N)=O (configuration not stated) | 87.5% (active)
Cc1ccc(/C=C/C(=O)OCC(=O)NCc2ccc(Cl)cc2)o1 | -3.98% (inactive)
COc1ccc(C(=O)NNC(=S)NC(=O)c2ccccc2)cc1 | 34.3% (active)
Nc1ncnc2c1ncn2[C@@H]1O[C@H](C(=O)NS(=O)(=O)c2c(Cl)nc3sccn23)[C@@H](O)[C@H]1O | -1% (inactive)
COc1ccc(CCNC(=O)/C(C#N)=C2\N=C(NC(=O)c3cccs3)c3ccccc32)cc1 | 0.74% (inactive)
CC(C)(C)NC(=O)NC(=O)CN1CCC(Cc2ccccc2)CC1 | -13.3% (inactive)
CCc1nc2c(OCCOc3ccccc3)cccn2c1N(C=O)Cc1ccc(OC)cc1 | -6.89% (inactive)
CCOc1ccc(NS(=O)(=O)c2ccc(C(=O)NC3CCN(Cc4ccccc4)CC3)cc2)cc1 | -4.76% (inactive)
COc1ccc(C(=O)NC(=S)NNC(=O)CCc2ccccc2)cc1 | 34.7% (active)
O=C(COc1ccc(Cl)cc1)NC(=S)Nc1ccccc1N1CCOCC1 | 0.8% (inactive)
Cc1cc(N/C=C\C(=O)c2ccc(Cl)c(Cl)c2)no1 | -3.12% (inactive)
Cc1ccc(NC2=C(Cl)C(=O)OC2OC(=O)c2ccccc2C)cc1 (configuration not stated) | -9.26% (inactive)
CSCc1cc(N(C)C)nc(SCc2ccc(Cl)cc2Cl)n1 | 1.65% (inactive)
Cc1nn(C)cc1N1C(=O)c2cccc3c(N)ccc(c23)C1=O | 44.5% (active)
CCc1nc2ccc(C(=O)N(C)CCN(C)C)cn2c1N(CC)CCOC | -6.84% (inactive)

SMILES | activation
O=c1o[nH]c(-c2ccccc2)c1N=Nc1c(F)cccc1Cl | -2.19% (inactive)
CCCNC(=O)CCn1nc(-c2ccccc2)c2ccccc2c1=O | -3.19% (inactive)
CC(=NNC(=O)c1ccncc1)c1ccc(Cl)c(Cl)c1 | -2.06% (inactive)
Cc1ccc(CN2C(=O)N/C(=C/c3cc(C)n(-c4ccccn4)c3C)C2=O)cc1 | -1.17% (inactive)
Cc1ccc(SCC(=O)Nc2nncs2)cc1 | 0.6% (inactive)
CC1(C)CCc2nc(SCc3ccccc3)c(C#N)cc2C1 | -1.01% (inactive)
Cc1ccc(S(=O)(=O)N2CCN(C(=O)CN3C(=O)NC(C)(c4ccc(Cl)cc4)C3=O)CC2)c(C)c1 (configuration not stated) | -3.67% (inactive)
CCc1ccc(-c2cc3c(=O)n(CC(=O)NCCCN4CCN(Cc5ccccc5)CC4)nc(C)n3n2)cc1 | 0.73% (inactive)
CN(CC(=O)NCCN1CCOCC1)S(=O)(=O)c1ccc(F)cc1 | -1.7% (inactive)
Cn1cccc1C(=O)NNC(=O)COc1ccc(Br)cc1 | -2.51% (inactive)
O[C@H]1C[C@H](c2ccc(Cl)cc2)N(Cc2cccs2)C[C@@H]1n1cc(C2CC2)nn1 | 1.89% (inactive)
Cc1ccc(S(=O)(=O)Oc2ccc(/C=N/NC(=O)c3c(Cl)cnn3C)cc2)cc1 | -4.49% (inactive)
CC(C)N(C(=O)Cn1cc(SCC(=O)N2CCCC2)c2ccccc21)C(C)C | -6.14% (inactive)
O=C1COc2ccc(C(=O)CSc3ccc(Br)cc3)cc2N1 | 0.13% (inactive)
O=C(OCC(=O)N1CCCCCC1)c1cccc(Cl)c1Cl | -4.74% (inactive)
CCCOc1ccc(F)cc1-c1cc(C(=O)NCc2ccc(F)cc2)[nH]n1 | -7.18% (inactive)
CCOc1c(N2CCCCC2)c(=O)c1=O | -7.26% (inactive)
Nc1ncnc2c1ncn2[C@@H]1O[C@H](CNC(=O)[C@H](N)Cc2cccnc2)[C@@H](O)[C@H]1O | -1.79% (inactive)
CCN(CC)C(=O)C1=C(C)N(Cc2ccc(OC)cc2)C(=O)C(CC(=O)NCCCCc2ccccc2)C1 (configuration not stated) | 23.1% (active)
COc1ccc(N2C(=O)CCC(C(=O)Nc3ccccn3)C2c2ccc(OC)c(OC)c2)cc1 (configuration not stated) | 5.33% (inactive)
CC1CCC2(CC1)NC(=O)N(CC(=O)c1ccc3c(c1)OCO3)C2=O (configuration not stated) | -2.81% (inactive)
CCN1CCc2nc(NC(=O)c3cc(F)c(F)cc3Cl)sc2C1 | -7.11% (inactive)
Cc1ccc(C(=O)NC2CCN(C(=O)Nc3ccccc3Cl)CC2)cc1 | -1.42% (inactive)
